Measurements published in PubChem BioAssay (NCI).
About 83,000 compounds went through this panel and 20% of them were active in at least one assay; those are over-represented in the sample as a whole.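 Percent growth is the endpoint: 0 to 100 indicates growth inhibition (40 means 60% inhibition), 0 means no net growth, and negative values indicate cell death.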 Active and inactive are the calls of the source. Rule for the calls: active = growth percent below 10; inactive = the rest.

Legend:
Assay in all cases: NCI-60 one-dose screen, 48 h (100 = growth as untreated, 0 = no growth, -100 = all killed)
HCT-15 colon = details: 10 µM unless noted
HT29 colon = details: 10 µM unless noted
SNB-75 CNS = details: 10 µM unless noted
SNB-19 CNS = details: 10 µM unless noted
U251 CNS = details: 10 µM unless noted
PC-3 prostate = details: 10 µM unless noted
SK-MEL-5 melanoma = details: 10 µM unless noted
UACC-62 melanoma = details: 10 µM unless noted
LOX IMVI melanoma = details: 10 µM unless noted
SK-MEL-28 melanoma = details: 10 µM unless noted
SK-MEL-2 melanoma = details: 10 µM unless noted
EKVX NSCLC = details: 10 µM unless noted
SN12C renal = details: 10 µM unless noted
UO-31 renal = details: 10 µM unless noted
TK-10 renal = details: 10 µM unless noted
ACHN renal = details: 10 µM unless noted
A498 renal = details: 10 µM unless noted
CCRF-CEM leukemia = details: 10 µM unless noted
MOLT-4 leukemia = details: 10 µM unless noted
CAKI-1 renal = details: 10 µM

Measured: growth

FC(F)(F)c1cn(CCN2CCOCC2)c2ncnc(Cl)c12
inactive: HCT-15 colon 14.9% | HT29 colon 72.7% | SNB-75 CNS 78.1% | SNB-19 CNS 22.5% | U251 CNS 71.2% | PC-3 prostate 28.1% | SK-MEL-5 melanoma 42.5% | UACC-62 melanoma 53.2% | SK-MEL-28 melanoma 72.4% | SK-MEL-2 melanoma 41.3% | EKVX NSCLC 92.6% | SN12C renal 71.2% | TK-10 renal 113% | ACHN renal 64.7% | A498 renal 105% | CCRF-CEM leukemia 12.3% | MOLT-4 leukemia 40.4%
active: LOX IMVI melanoma -63.9% | UO-31 renal -85.5%

Cc1cn([C@]2(CF)O[C@H](CO)C2C)c(=O)[nH]c1=O (stereo partly drawn)
inactive: HCT-15 colon 112% | HT29 colon 112% | SNB-75 CNS 116% | SNB-19 CNS 118% | U251 CNS 103% | PC-3 prostate 117% | SK-MEL-5 melanoma 89.4% | UACC-62 melanoma 122% | LOX IMVI melanoma 97.9% | SK-MEL-28 melanoma 121% | SK-MEL-2 melanoma 98.3% | EKVX NSCLC 106% | SN12C renal 125% | UO-31 renal 109% | TK-10 renal 109% | ACHN renal 112% | A498 renal 115% | CCRF-CEM leukemia 114% | MOLT-4 leukemia 94%

COC(=O)Nc1nc2ccc(Sc3ccccc3)cc2[nH]1
inactive: HCT-15 colon 13.8% | SNB-75 CNS 21.7% | SNB-19 CNS 31.3% | U251 CNS 17% | PC-3 prostate 26.6% | UACC-62 melanoma 35.9% | LOX IMVI melanoma 19.3% | SK-MEL-28 melanoma 48.9% | SK-MEL-2 melanoma 53% | EKVX NSCLC 57.1% | SN12C renal 44.6% | UO-31 renal 34.6% | TK-10 renal 65.6% | CAKI-1 renal 39.1% | A498 renal 13.9% | CCRF-CEM leukemia 10.7% | MOLT-4 leukemia 14.6%
active: HT29 colon 4.14% | SK-MEL-5 melanoma 8.9%

O=C(Cn1c2ccccc2c2ccncc21)N/N=C/c1cc(O)c(O)c(O)c1
inactive: HCT-15 colon 105% | HT29 colon 103% | SNB-75 CNS 115% | SNB-19 CNS 93.9% | U251 CNS 101% | PC-3 prostate 102% | SK-MEL-5 melanoma 101% | UACC-62 melanoma 103% | LOX IMVI melanoma 96.9% | SK-MEL-28 melanoma 108% | SK-MEL-2 melanoma 98.9% | EKVX NSCLC 109% | SN12C renal 104% | UO-31 renal 98.6% | TK-10 renal 107% | ACHN renal 108% | A498 renal 97.5% | MOLT-4 leukemia 88.4%

CCCCCCCCCCCC(=O)OCCNC(=O)C[n+]1ccccc1
inactive: HCT-15 colon 110% | HT29 colon 93.7% | SNB-75 CNS 96.5% | SNB-19 CNS 102% | U251 CNS 101% | PC-3 prostate 92.5% | SK-MEL-5 melanoma 100% | UACC-62 melanoma 104% | LOX IMVI melanoma 106% | SK-MEL-28 melanoma 109% | SK-MEL-2 melanoma 97.7% | EKVX NSCLC 91.8% | SN12C renal 102% | UO-31 renal 83% | TK-10 renal 101% | ACHN renal 99.9% | MOLT-4 leukemia 104%

Cc1ccc2c(c1)Nc1ccc(C)cc1C2(C)C
inactive: HCT-15 colon 96% | HT29 colon 79% | SNB-75 CNS 83.9% | SNB-19 CNS 115% | U251 CNS 100% | PC-3 prostate 90.6% | SK-MEL-5 melanoma 97.9% | UACC-62 melanoma 100% | LOX IMVI melanoma 101% | SK-MEL-28 melanoma 105% | SK-MEL-2 melanoma 88.9% | EKVX NSCLC 87.8% | SN12C renal 103% | UO-31 renal 91.3% | TK-10 renal 102% | ACHN renal 112% | A498 renal 118% | MOLT-4 leukemia 73.4%

CN1CCN(C(=O)/C=C/c2ccc([N+](=O)[O-])o2)CC1
inactive: HCT-15 colon 63.8% | HT29 colon 81.8% | SNB-75 CNS 95.2% | SNB-19 CNS 98% | U251 CNS 90% | PC-3 prostate 95.7% | SK-MEL-5 melanoma 90.1% | UACC-62 melanoma 69.9% | LOX IMVI melanoma 66.7% | SK-MEL-28 melanoma 35.8% | SK-MEL-2 melanoma 59.5% | EKVX NSCLC 132% | SN12C renal 91% | UO-31 renal 79.3% | TK-10 renal 159% | ACHN renal 63.7% | CCRF-CEM leukemia 56.4% | MOLT-4 leukemia 59.9%
